Experimental data as given in PubChem BioAssay (NCI).
This is part of a sample that, as a whole, favours compounds with a hit. Of some 83,000 tested, about 20% had one in any assay.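 How to read the values: 0–100, growth inhibition (40 = 60% inhibited); 0, no net growth; -100 to 0, cell death (-40 = 40% of starting cells died; -100 = all dead).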 A number with no mark means an inactive call. The source made the active and inactive calls. The calls were made as follows: active = growth percent below 10; inactive = the rest.

Legend:
Assay in all cases: NCI-60 one-dose screen, 48 h (100 = growth as untreated, 0 = no growth, -100 = all killed)
Conditions in all cases: 10 µM
HT29 colon = tested on: HT29 colon
SNB-75 CNS = tested on: SNB-75 CNS
U251 CNS = tested on: U251 CNS
PC-3 prostate = tested on: PC-3 prostate
SK-MEL-5 melanoma = tested on: SK-MEL-5 melanoma
UACC-62 melanoma = tested on: UACC-62 melanoma
SK-MEL-28 melanoma = tested on: SK-MEL-28 melanoma
SK-MEL-2 melanoma = tested on: SK-MEL-2 melanoma
LOX IMVI melanoma = tested on: LOX IMVI melanoma
SNB-19 CNS = tested on: SNB-19 CNS

Row | Structure (SMILES) | growth (HT29 colon) | growth (SNB-75 CNS) | growth (U251 CNS) | growth (PC-3 prostate) | growth (SK-MEL-5 melanoma) | growth (UACC-62 melanoma) | growth (SK-MEL-28 melanoma) | growth (SK-MEL-2 melanoma) | growth (LOX IMVI melanoma) | growth (SNB-19 CNS)
1 | CC[C@H]1CCC/C=C/[C@@H]2C[C@H](O)C[C@H]2[C@H](O)/C=C/C(=O)O1 | -56.8% (active) | 27.5% | 15.7% | 13.6% | -99.6% (active) | -0.469% (active) | -0.327% (active) | -48.1% (active) |  | 
2 | CS(=O)(=O)Nc1cccc(-c2cc(-c3ccccc3Cl)c(C#N)c(N)n2)c1 | 15.6% | -26.4% (active) | 24.7% | 22.3% | 30.9% | 42.8% | 69.1% | 38.5% |  | 
3 | COc1cc(Cl)cc(-c2nn(-c3cccc(NC(=O)Nc4ccc(Cl)c(Cl)c4)c3)cc2-c2ccncc2)c1 | 7.39% (active) | 16.2% | 3.01% (active) | -5.03% (active) | 3.51% (active) | 4.38% (active) | 23.2% | -32.1% (active) | 9.24% (active) | 
4 | O=C(Nc1ccccc1)Nc1cccc(-n2cc(-c3ccncc3)c(-c3ccc(O)c(Cl)c3)n2)c1 | 64.7% | 48.3% | -9.56% (active) | 31.3% | 42.8% | 43.8% | 43.6% |  |  | 
5 | COc1cc(-c2cc(/C=C3\C(=O)Nc4ccc(Cl)cc43)[nH]n2)cc(OC)c1OC | 24.2% | -5.13% (active) | 32.1% | -13.2% (active) | -68.8% (active) | -59.6% (active) | -1.56% (active) | -19.1% (active) | 5.85% (active) | 
6 | CSc1nn(-c2ccccc2)c2ncnc(Oc3ccc(C)cc3)c12 | 99.3% | 75.1% | 91.2% | 82.5% | 94.5% | 99.6% | 99.5% | 75.3% | 95% | 
7 | COc1ccc(CN2CCC(N3CCCC3=O)c3cc(Cl)ccc32)cc1 (configuration not stated) | 88.8% | 103% | 105% | 84.4% | 103% | 85.2% | 116% |  | 103% | 
8 | COc1ccc(-c2cc(/C=C3\C(=O)Nc4ccc(Cl)cc43)[nH]n2)cc1OC | 93.5% | 64.2% | 95.2% | 88.4% | 73% | 95.9% | 99.3% | 99.5% | 90.5% | 
9 | CCC1(C(C)C)NC(=O)NC1=O (configuration not stated) | 106% | 100% | 98.2% | 98.5% | 104% | 94.6% |  | 83.8% | 99.7% | 
10 | O=S(=O)(NCCCNc1nccc(-c2c(-c3ccc(F)cc3)nc3sccn23)n1)c1ccc2ccccc2c1 | -7.72% (active) | 50.1% | 27.4% | 35.5% | 43.4% | 45% | 72.6% |  | 37.3% | 
11 | COc1cccc(C2C3=C(COC3=O)N(CCO)c3cc(OC)ccc32)c1 (configuration not stated) | -8.66% (active) | 27.2% | 12.7% | 26.9% | -3.6% (active) | 14.6% | 56.1% |  | 23.9% | 
12 | COc1cc(/C(=C2/O[C@@H]([C@H]3COC(C)(C)O3)[C@H]3OC(C)(C)O[C@@H]23)c2ccc3ccccc3c2)cc(OC)c1OC | 41% | 41.1% | 18% | 27% | 38.3% | 46.5% |  | -49.7% (active) | 46.4% | 
13 | CCN(CC)CCC(CNc1c(C)cnc2cc(Cl)ccc12)c1ccc(Cl)cc1 (configuration not stated) | 14.8% | 65.3% | 48.6% | 55.9% | -94.2% (active) | -28.8% (active) | -88.8% (active) | 92.8% | 33.6% | 
14 | CN(C)c1ccc(-c2cc(-c3cccc(NS(C)(=O)=O)c3)nc(N)c2C#N)cc1 | 8.8% (active) | -2.46% (active) | 20.3% | 10.4% | 4.17% (active) | 47.4% | 69% | 57.2% | 23.7% | 
15 | O=C(Nc1ccc(Cl)c([N+](=O)[O-])c1)Nc1nc2ccccc2s1 | 87.3% | 94.2% | 84% | 49.9% | 74.3% | 70% | 98.8% | 102% | 91.4% | 
16 | COC(=O)[C@@H]1[C@H](O)[C@H](C)[C@H](O)[C@@](C)(O)/C=C\C=C(C)C(=O)Nc2c(C)c(OC(C)=O)c3c(c2O)C(=O)C(C)=C2OCOC(=C23)C(C)=C[C@@](C)(O)[C@H](O)[C@@H](C)[C@H]1OC(C)=O | 111% | 81.9% | 104% | 22% | 98% | 97.8% |  | 117% | 104% | 

Row | Structure (SMILES) | growth (HT29 colon) | growth (SNB-75 CNS) | growth (U251 CNS) | growth (PC-3 prostate) | growth (SK-MEL-5 melanoma) | growth (UACC-62 melanoma) | growth (SK-MEL-28 melanoma) | growth (SK-MEL-2 melanoma) | growth (LOX IMVI melanoma) | growth (SNB-19 CNS)
17 | COc1cc(-c2nc(-c3nnc(-c4ccccc4Cl)o3)c3ccccn23)cc(OC)c1OC | 91.4% | 79.4% | 96.9% | 74.2% | 80.2% | 69.8% | 94.6% | 79% | 77.9% | 
18 | Nc1ccc2c(c1)Cc1cc(N)c(Br)cc1-2 | 107% | 67.1% | 108% | 96.9% | 97.8% | 96.7% | 115% | 116% |  | 
19 | O=S(=O)(NCCNc1nccc(-c2c(-c3ccc(F)cc3)nc3sccn23)n1)c1ccc2ccccc2c1 | 44.9% | 79.3% | 71% | 73.4% | 69.2% | 71.7% | 93% |  | 71.3% | 
20 | COc1cc(NC(=O)CSc2nc3ccccc3c(=O)n2CCc2ccccc2)cc(OC)c1OC | 15.4% | -26.7% (active) | -12.5% (active) | 41.8% | -41.9% (active) | 25.3% | 37.5% | -2.19% (active) | 30.6% | 
21 | O=c1cc(-c2ccccc2)[nH]n1-c1nc2ccccc2[nH]1 | 87.1% |  | 31.7% | 56.6% | 34.1% | 36.5% | 74.1% | 68.5% | 27.8% | 53.1%
22 | Fc1cc(C(F)(F)F)ccc1-c1cncnc1NC1CCCCCC1 | 110% |  | 79.9% | 87.1% | 92.2% | 78.9% | 111% | 98.8% | 98.3% | 94.2%
23 | COc1ccc(/C=C/C(=O)Nc2ccc(-c3nc4ccc(F)cc4s3)cc2)cc1 | 101% |  | 95.4% | 94.6% | 86.8% | 99.8% | 109% | 117% | 94.7% | 99%
24 | CN(C)CCN=c1nc2c(c(N)n1-c1ccccc1)c(=S)n(-c1ccccc1)c(=S)n2-c1ccccc1 | -35.7% (active) |  | 2.1% (active) | 31% | -98.8% (active) | -90.3% (active) | -100% (active) |  | -61.4% (active) | 26.1%
25 | CCCCC(CCCCCC(CCCC)NCc1ccc2c(c1)OCO2)NCc1ccc2c(c1)OCO2 (configuration not stated) | -100% (active) |  | -95.3% (active) | -100% (active) | -100% (active) | -95.4% (active) | -100% (active) | -87.2% (active) | -96.8% (active) | -100% (active)
26 | O=C(c1cccs1)c1ccccc1Cc1ccccc1 | 96.6% |  | 92.5% | 87.7% | 97.9% | 90.1% | 101% | 96.1% | 103% | 90.4%
27 | O=C(O)c1ccc(Cl)cc1Nc1ccc(F)cc1 | 101% |  | 52.3% | 83.9% | 102% | 92.4% | 86.2% | 93.4% | 43.1% | 87.1%
28 | CCN(CCCCCCN1CC(=O)N(CCCCCCN(CC)Cc2ccccc2OC)CC1=O)Cc1ccccc1OC | 20% |  | 88.8% | 77.1% | 90.9% | 104% |  | 63.4% | 85.8% | 94.8%
29 | O=C1C(=O)c2ccccc2C(O)=C1CCCc1ccc(C2CCCCCC2)cc1 | 28.5% |  | 46.1% | 20.9% | 25.2% | 46.6% | 49.7% | 88.1% | 16.5% | 52.8%
30 | Nc1nccc(Nc2ccccc2)n1 | 121% |  | 104% | 102% | 107% | 105% | 116% | 117% | 109% | 116%
31 | COc1ccc(NC2=NC(C)(CO)CS2)cc1 (configuration not stated) | 105% |  | 101% | 82.2% | 96.3% | 96.1% | 106% | 108% |  | 
32 | Nc1ccccc1NC(=O)CCCCC(=O)Nc1ccc2c(c1)/C(=C/c1ccc[nH]1)C(=O)N2 | 67.2% |  | 48.5% | 81.6% | 87.7% | 58% | 86.1% | 46.2% | 85.2% | 76.4%
